# According to PubChem BioAssay (NCI):
# The panel holds about 79,000 compounds, 15% with a hit somewhere; the sample as a whole holds those more often. Values without a mark were called inactive. Calls of active or inactive are those of the source. Rule as the data show it: active = growth inhibition above about 70%; inactive = the rest.
# What was measured:
# [1] = NCI Yeast Anticancer Drug Screen. Data for the rad52 strain (AID 147);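 also: 0% = growth of vehicle-treated control cultures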; settings: S. cerevisiae rad52 mutant growth inhibition, stronger effect = higher value
# Summary of the method: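 Vehicle-treated cultures served as the reference for growth inhibition of compound-exposed yeast bearing a DNA repair mutation.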
# [2] = NCI Yeast Anticancer Drug Screen. Data for the wt1 strain (AID 149);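 also: 0% = growth of vehicle-treated wt1 cultures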; settings: S. cerevisiae wt1 strain (SPY 50644) growth inhibition, stronger effect = higher value
# Summary of the method: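 Each compound is tested on wt1 yeast and the loss of growth versus vehicle gives the inhibition value.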
# [3] = NCI Yeast Anticancer Drug Screen. Data for the rad50EPP+ strain (AID 151);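 also: 0% = growth of vehicle-treated control cultures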; settings: S. cerevisiae rad50 mutant strain, stronger effect = higher value
# Summary of the method: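 In this screen, rad50EPP+ yeast were exposed to compounds. Growth inhibition was scored against vehicle-treated controls.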
# [4] = NCI Yeast Anticancer Drug Screen. Data for the mgt1 strain (AID 153); settings: S. cerevisiae mgt1 mutant growth inhibition, stronger effect = higher value
# Summary of the method: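 mgt1 strain exposed; growth vs vehicle control recorded as inhibition.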
# [5] = NCI Yeast Anticancer Drug Screen. Data for the rad50 strain (AID 155);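 also: 0% = growth of vehicle-only cultures of the same strain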; settings: S. cerevisiae rad50 strain growth inhibition, stronger effect = higher value
# Summary of the method: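 Vehicle-treated cultures provide the reference for the growth inhibition reported for compound-exposed, repair-deficient yeast.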
# [6] = NCI Yeast Anticancer Drug Screen. Data for the mec2-1 strain (AID 157); settings: S. cerevisiae mec2-1 strain, stronger effect = higher value
# Summary of the method: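 Vehicle-treated cultures served as reference for growth inhibition of compound-exposed mec2-1 yeast.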
# [7] = NCI Yeast Anticancer Drug Screen. Data for the rad14 strain (AID 159);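 also: 0% = growth of vehicle-treated control cultures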; settings: S. cerevisiae rad14 strain growth inhibition, stronger effect = higher value
# Summary of the method: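 Inhibition of growth is reported for a repair-deficient yeast mutant following compound treatment, calculated relative to cultures that received vehicle.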
# [8] = NCI Yeast Anticancer Drug Screen. Data for the sgs1 mgt1 strain (AID 161);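 also: 0% = growth of cultures given vehicle only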; settings: S. cerevisiae sgs1 mgt1 strain, stronger effect = higher value
# Summary of the method: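 Genetically altered yeast, compound exposure, growth inhibition relative to vehicle.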
# [9] = NCI Yeast Anticancer Drug Screen. Data for the CLN2oe strain (AID 163);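 also: 0% = growth of vehicle-only control cultures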; settings: S. cerevisiae CLN2oe strain, stronger effect = higher value
# Summary of the method: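 Inhibition relative to vehicle-treated yeast is reported. Cells: strain with genetic alteration in cell-cycle control, grown with compound.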
# [10] = NCI Yeast Anticancer Drug Screen. Data for the cln2 rad14 strain (AID 165);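 also: 0% = growth equal to vehicle treated cultures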; settings: S. cerevisiae cln2 rad14 strain, stronger effect = higher value
# Summary of the method: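 Each compound was tested on cln2 rad14 yeast. Inhibition of growth was calculated against vehicle-exposed controls.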
# [11] = NCI Yeast Anticancer Drug Screen. Data for the bub3 strain (AID 167); settings: S. cerevisiae bub3 mutant strain, stronger effect = higher value
# Summary of the method: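 Mutant yeast screening strain plus compound; vehicle-treated cultures serve as the 0% inhibition reference.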
# [12] = NCI Yeast Anticancer Drug Screen. Data for the wt2 strain (AID 169); settings: S. cerevisiae wt2 strain growth inhibition, stronger effect = higher value
# Summary of the method: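 Inhibition of yeast growth was determined after compound treatment, normalised to controls receiving only vehicle.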
# [13] = NCI Yeast Anticancer Drug Screen. Data for the mlh1 strain (AID 171);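 also: 0% = growth of vehicle-treated control cultures of the same strain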; settings: S. cerevisiae mlh1 strain growth inhibition, stronger effect = higher value
# Summary of the method: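 Vehicle-normalised growth inhibition of a repair- or checkpoint-altered yeast strain following compound treatment.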
# [14] = NCI Yeast Anticancer Drug Screen. Data for the sgs1 strain (AID 173);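 also: 0% = growth of vehicle-only control cultures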; settings: S. cerevisiae sgs1 mutant, stronger effect = higher value
# Summary of the method: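 Screen format: yeast with repair or checkpoint alterations, compound exposure, growth read relative to vehicle.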
# [15] = NCI Yeast Anticancer Drug Screen. Data for the mlh1 rad18 strain (AID 175); settings: S. cerevisiae mlh1 rad18 strain growth inhibition, stronger effect = higher value
# Summary of the method: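 Vehicle-treated cultures served as the reference for growth inhibition in a yeast strain carrying DNA damage repair alterations exposed to each compound.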
# [16] = NCI Yeast Anticancer Drug Screen. Data for the rad18 strain (AID 177); settings: S. cerevisiae rad18 mutant growth inhibition, stronger effect = higher value
# Summary of the method: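 Test articles were incubated with altered yeast defective in DNA damage repair. Results are given as inhibition of growth versus vehicle.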
# [17] = at 5.0 µM (retest, dose inferred, filed as 0.5)
# [18] = at 50.0 µM (retest, dose inferred, filed as 5.0)
smiles,measurement,setting,value
O=c1oc2ccccc2c(O)c1C(c1ccc2c(c1)Cc1ccccc1-2)c1c(O)c2ccccc2oc1=O,growth inhibition,[1]; at 1.2 µM,-7%
same,growth inhibition,[1]; at 3.7 µM,15%
same,growth inhibition,[1]; at 11.0 µM,19%
same,growth inhibition,[1]; at 33.0 µM,65%
same,growth inhibition,[1]; at 100.0 µM,96% (active)
same,growth inhibition,[2]; at 1.2 µM,-16%
same,growth inhibition,[2]; at 3.7 µM,-5%
same,growth inhibition,[2]; at 11.0 µM,5%
same,growth inhibition,[2]; at 33.0 µM,53%
same,growth inhibition,[2]; at 100.0 µM,97% (active)
same,growth inhibition,[3]; at 1.2 µM,-16%
same,growth inhibition,[3]; at 3.7 µM,43%
same,growth inhibition,[3]; at 11.0 µM,46%
same,growth inhibition,[3]; at 33.0 µM,50%
same,growth inhibition,[3]; at 100.0 µM,51%
same,growth inhibition,[4]; at 1.2 µM,6%
same,growth inhibition,[4]; at 3.7 µM,8%
same,growth inhibition,[4]; at 11.0 µM,31%
same,growth inhibition,[4]; at 33.0 µM,97% (active)
same,growth inhibition,[4]; at 100.0 µM,97% (active)
same,growth inhibition,[5]; at 1.2 µM,1%
same,growth inhibition,[5]; at 3.7 µM,14%
same,growth inhibition,[5]; [17],17%
same,growth inhibition,[5]; at 11.0 µM,22%
same,growth inhibition,[5]; at 33.0 µM,61%
same,growth inhibition,[5]; [18],5%
same,growth inhibition,[5]; at 50.0 µM,70.2% (active)
same,growth inhibition,[5]; at 100.0 µM,96% (active)
same,growth inhibition,[6]; at 1.2 µM,-18%
same,growth inhibition,[6]; at 3.7 µM,-4%
same,growth inhibition,[6]; [17],12%
same,growth inhibition,[6]; at 11.0 µM,25%
same,growth inhibition,[6]; at 33.0 µM,95% (active)
same,growth inhibition,[6]; [18],92% (active)
same,growth inhibition,[6]; at 50.0 µM,89% (active)
same,growth inhibition,[6]; at 100.0 µM,97% (active)
same,growth inhibition,[7]; at 1.2 µM,9%
same,growth inhibition,[7]; at 3.7 µM,14%
same,growth inhibition,[7]; at 11.0 µM,18%
same,growth inhibition,[7]; at 33.0 µM,97% (active)
same,growth inhibition,[7]; at 100.0 µM,98% (active)
same,growth inhibition,[8]; [17],-14%
same,growth inhibition,[8]; [18],96% (active)
same,growth inhibition,[8]; at 50.0 µM,73.4% (active)
same,growth inhibition,[9]; at 1.2 µM,23%
same,growth inhibition,[9]; at 3.7 µM,0%
same,growth inhibition,[9]; at 11.0 µM,15%
same,growth inhibition,[9]; at 33.0 µM,91% (active)
same,growth inhibition,[9]; at 100.0 µM,97% (active)
same,growth inhibition,[10]; [17],10%
same,growth inhibition,[10]; [18],95% (active)
same,growth inhibition,[10]; at 50.0 µM,79% (active)
same,growth inhibition,[11]; at 1.2 µM,-7%
same,growth inhibition,[11]; at 3.7 µM,-2%
same,growth inhibition,[11]; [17],18%
same,growth inhibition,[11]; at 11.0 µM,13%
same,growth inhibition,[11]; at 33.0 µM,63%
same,growth inhibition,[11]; [18],95% (active)
same,growth inhibition,[11]; at 50.0 µM,75.9% (active)
same,growth inhibition,[11]; at 100.0 µM,96% (active)
same,growth inhibition,[12]; at 1.2 µM,-17%
same,growth inhibition,[12]; at 3.7 µM,-14%
same,growth inhibition,[12]; at 11.0 µM,52%
same,growth inhibition,[12]; at 33.0 µM,95% (active)
same,growth inhibition,[12]; at 100.0 µM,93% (active)
same,growth inhibition,[13]; at 1.2 µM,4%
same,growth inhibition,[13]; at 3.7 µM,3%
same,growth inhibition,[13]; at 11.0 µM,25%
same,growth inhibition,[13]; at 33.0 µM,96% (active)
same,growth inhibition,[13]; at 100.0 µM,98% (active)
same,growth inhibition,[14]; at 1.2 µM,18%
same,growth inhibition,[14]; at 3.7 µM,29%
same,growth inhibition,[14]; at 11.0 µM,17%
same,growth inhibition,[14]; at 33.0 µM,83% (active)
same,growth inhibition,[14]; at 100.0 µM,97% (active)
same,growth inhibition,[15]; [17],14%
same,growth inhibition,[15]; [18],59%
same,growth inhibition,[15]; at 50.0 µM,88% (active)
same,growth inhibition,[16]; at 1.2 µM,21%
same,growth inhibition,[16]; at 3.7 µM,25%
same,growth inhibition,[16]; at 11.0 µM,23%
same,growth inhibition,[16]; at 33.0 µM,52%
same,growth inhibition,[16]; at 100.0 µM,96% (active)
O=C(O)C1C2CCC(C2)C1c1ccccc1 (stereo not drawn),growth inhibition,[1]; at 1.2 µM,-1%
same,growth inhibition,[1]; at 3.7 µM,-3%
same,growth inhibition,[1]; at 11.0 µM,-6%
same,growth inhibition,[1]; at 33.0 µM,-3%
same,growth inhibition,[1]; at 100.0 µM,20%
same,growth inhibition,[2]; at 1.2 µM,-1%
same,growth inhibition,[2]; at 3.7 µM,-2%
same,growth inhibition,[2]; at 11.0 µM,-4%
same,growth inhibition,[2]; at 33.0 µM,-1%
same,growth inhibition,[2]; at 100.0 µM,26%
same,growth inhibition,[3]; at 1.2 µM,-1%
same,growth inhibition,[3]; at 3.7 µM,-2%
same,growth inhibition,[3]; at 11.0 µM,-2%
same,growth inhibition,[3]; at 33.0 µM,-2%
same,growth inhibition,[3]; at 100.0 µM,-3%
same,growth inhibition,[4]; at 1.2 µM,-1%
same,growth inhibition,[4]; at 3.7 µM,-1%
same,growth inhibition,[4]; at 11.0 µM,-4%
same,growth inhibition,[4]; at 33.0 µM,-5%
same,growth inhibition,[4]; at 100.0 µM,31%
same,growth inhibition,[5]; at 1.2 µM,-10%
same,growth inhibition,[5]; at 3.7 µM,-51%
same,growth inhibition,[5]; [17],-2%
same,growth inhibition,[5]; at 11.0 µM,2%
same,growth inhibition,[5]; at 33.0 µM,-3%
same,growth inhibition,[5]; [18],10%
same,growth inhibition,[5]; at 50.0 µM,19.4%
same,growth inhibition,[5]; at 100.0 µM,34%
same,growth inhibition,[6]; at 1.2 µM,-1%
same,growth inhibition,[6]; at 3.7 µM,-4%
same,growth inhibition,[6]; [17],-8%
same,growth inhibition,[6]; at 11.0 µM,-7%
same,growth inhibition,[6]; at 33.0 µM,-1%
same,growth inhibition,[6]; [18],8%
same,growth inhibition,[6]; at 50.0 µM,14.4%
same,growth inhibition,[6]; at 100.0 µM,31%
same,growth inhibition,[7]; at 1.2 µM,0%
same,growth inhibition,[7]; at 3.7 µM,0%
same,growth inhibition,[7]; at 11.0 µM,-5%
same,growth inhibition,[7]; at 33.0 µM,-8%
same,growth inhibition,[7]; at 100.0 µM,13%
same,growth inhibition,[8]; [17],-2%
same,growth inhibition,[8]; [18],8%
same,growth inhibition,[8]; at 50.0 µM,10.2%
same,growth inhibition,[9]; at 1.2 µM,-7%
same,growth inhibition,[9]; at 3.7 µM,-10%
same,growth inhibition,[9]; at 11.0 µM,-6%
same,growth inhibition,[9]; at 33.0 µM,-1%
same,growth inhibition,[9]; at 100.0 µM,18%
same,growth inhibition,[10]; [17],-6%
same,growth inhibition,[10]; [18],8%
same,growth inhibition,[10]; at 50.0 µM,11%
same,growth inhibition,[12]; at 1.2 µM,-1%
same,growth inhibition,[12]; at 3.7 µM,7%
same,growth inhibition,[12]; at 11.0 µM,-3%
same,growth inhibition,[12]; at 33.0 µM,0%
same,growth inhibition,[12]; at 100.0 µM,37%
same,growth inhibition,[13]; at 1.2 µM,-2%
same,growth inhibition,[13]; at 3.7 µM,-2%
same,growth inhibition,[13]; at 11.0 µM,-1%
same,growth inhibition,[13]; at 33.0 µM,-2%
same,growth inhibition,[13]; at 100.0 µM,31%
same,growth inhibition,[14]; at 1.2 µM,-2%
same,growth inhibition,[14]; at 3.7 µM,0%
same,growth inhibition,[14]; at 11.0 µM,3%
same,growth inhibition,[14]; at 33.0 µM,15%
same,growth inhibition,[14]; at 100.0 µM,66%
same,growth inhibition,[15]; [17],-1%
same,growth inhibition,[15]; [18],6%
same,growth inhibition,[15]; at 50.0 µM,20.1%
same,growth inhibition,[16]; at 1.2 µM,0%
same,growth inhibition,[16]; at 3.7 µM,-1%
same,growth inhibition,[16]; at 11.0 µM,-5%
same,growth inhibition,[16]; at 33.0 µM,1%
same,growth inhibition,[16]; at 100.0 µM,47%
